Measurements from the supplement of paper PMC10849652.
Targets with a hit are over-represented here; the source holds about 8,800 in all. About 0.5% of all pairs of compound and target were hits. A number with no mark means an inactive call.

compound: CN1CCC(CNc2ccc3ncc(-c4cccc(OC(F)(F)F)c4)n3n2)CC1; assay: log2 fold change, soluble protein after heating vs DMSO (PISA); higher = thermal stabilisation; K562 lysate, 10 uM; active = over 0.2 and 3.5 SD of the protein, either way, in both replicates (recomputed)
Summary of the method: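 Following dounce homogenisation of K562 pellets in PBS pH 7.4 with 1 mM MgCl2, crude extract at 1 mg/mL protein was incubated for 30 min with 10 μM compound. Aliquots were then heated for 3 min over 48°C-58°C and pooled, NP-40 was added to 0.5% at 4°C, and soluble protein was recovered as the supernatant at 21,000xg for 90 min. Channel-sum-equalised TMTpro 16plex LC-MS/MS quantified this protein. Each value, from duplicates, is a log-two fold change in thermal stability relative to solvent controls.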

Chain of UniProt O76041 (O76041 whole entry, looked up): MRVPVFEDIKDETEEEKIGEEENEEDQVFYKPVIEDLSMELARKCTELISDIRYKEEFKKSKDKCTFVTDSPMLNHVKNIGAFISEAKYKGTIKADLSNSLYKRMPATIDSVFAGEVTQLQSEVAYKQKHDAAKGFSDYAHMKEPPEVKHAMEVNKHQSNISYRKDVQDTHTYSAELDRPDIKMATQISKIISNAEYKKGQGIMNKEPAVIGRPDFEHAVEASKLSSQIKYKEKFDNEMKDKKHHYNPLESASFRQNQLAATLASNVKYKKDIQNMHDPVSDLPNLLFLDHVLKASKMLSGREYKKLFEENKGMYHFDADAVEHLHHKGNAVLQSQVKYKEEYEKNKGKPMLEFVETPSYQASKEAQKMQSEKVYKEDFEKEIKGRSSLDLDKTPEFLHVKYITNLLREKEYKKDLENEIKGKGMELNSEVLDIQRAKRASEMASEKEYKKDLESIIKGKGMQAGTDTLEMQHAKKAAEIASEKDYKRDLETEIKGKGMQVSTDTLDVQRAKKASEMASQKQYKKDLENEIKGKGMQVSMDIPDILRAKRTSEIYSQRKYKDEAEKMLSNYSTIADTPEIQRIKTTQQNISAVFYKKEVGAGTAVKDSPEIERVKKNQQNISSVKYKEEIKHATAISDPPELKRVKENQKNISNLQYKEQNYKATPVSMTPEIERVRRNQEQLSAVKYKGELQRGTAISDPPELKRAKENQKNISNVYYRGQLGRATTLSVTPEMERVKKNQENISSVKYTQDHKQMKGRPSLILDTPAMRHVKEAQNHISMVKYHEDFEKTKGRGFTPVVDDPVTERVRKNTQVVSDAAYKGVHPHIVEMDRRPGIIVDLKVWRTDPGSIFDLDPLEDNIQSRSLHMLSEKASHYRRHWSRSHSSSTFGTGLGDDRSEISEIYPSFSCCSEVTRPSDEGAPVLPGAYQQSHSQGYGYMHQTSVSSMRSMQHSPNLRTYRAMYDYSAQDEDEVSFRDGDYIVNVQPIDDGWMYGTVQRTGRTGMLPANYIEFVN
Chain of UniProt P21359 (P21359 whole entry, looked up): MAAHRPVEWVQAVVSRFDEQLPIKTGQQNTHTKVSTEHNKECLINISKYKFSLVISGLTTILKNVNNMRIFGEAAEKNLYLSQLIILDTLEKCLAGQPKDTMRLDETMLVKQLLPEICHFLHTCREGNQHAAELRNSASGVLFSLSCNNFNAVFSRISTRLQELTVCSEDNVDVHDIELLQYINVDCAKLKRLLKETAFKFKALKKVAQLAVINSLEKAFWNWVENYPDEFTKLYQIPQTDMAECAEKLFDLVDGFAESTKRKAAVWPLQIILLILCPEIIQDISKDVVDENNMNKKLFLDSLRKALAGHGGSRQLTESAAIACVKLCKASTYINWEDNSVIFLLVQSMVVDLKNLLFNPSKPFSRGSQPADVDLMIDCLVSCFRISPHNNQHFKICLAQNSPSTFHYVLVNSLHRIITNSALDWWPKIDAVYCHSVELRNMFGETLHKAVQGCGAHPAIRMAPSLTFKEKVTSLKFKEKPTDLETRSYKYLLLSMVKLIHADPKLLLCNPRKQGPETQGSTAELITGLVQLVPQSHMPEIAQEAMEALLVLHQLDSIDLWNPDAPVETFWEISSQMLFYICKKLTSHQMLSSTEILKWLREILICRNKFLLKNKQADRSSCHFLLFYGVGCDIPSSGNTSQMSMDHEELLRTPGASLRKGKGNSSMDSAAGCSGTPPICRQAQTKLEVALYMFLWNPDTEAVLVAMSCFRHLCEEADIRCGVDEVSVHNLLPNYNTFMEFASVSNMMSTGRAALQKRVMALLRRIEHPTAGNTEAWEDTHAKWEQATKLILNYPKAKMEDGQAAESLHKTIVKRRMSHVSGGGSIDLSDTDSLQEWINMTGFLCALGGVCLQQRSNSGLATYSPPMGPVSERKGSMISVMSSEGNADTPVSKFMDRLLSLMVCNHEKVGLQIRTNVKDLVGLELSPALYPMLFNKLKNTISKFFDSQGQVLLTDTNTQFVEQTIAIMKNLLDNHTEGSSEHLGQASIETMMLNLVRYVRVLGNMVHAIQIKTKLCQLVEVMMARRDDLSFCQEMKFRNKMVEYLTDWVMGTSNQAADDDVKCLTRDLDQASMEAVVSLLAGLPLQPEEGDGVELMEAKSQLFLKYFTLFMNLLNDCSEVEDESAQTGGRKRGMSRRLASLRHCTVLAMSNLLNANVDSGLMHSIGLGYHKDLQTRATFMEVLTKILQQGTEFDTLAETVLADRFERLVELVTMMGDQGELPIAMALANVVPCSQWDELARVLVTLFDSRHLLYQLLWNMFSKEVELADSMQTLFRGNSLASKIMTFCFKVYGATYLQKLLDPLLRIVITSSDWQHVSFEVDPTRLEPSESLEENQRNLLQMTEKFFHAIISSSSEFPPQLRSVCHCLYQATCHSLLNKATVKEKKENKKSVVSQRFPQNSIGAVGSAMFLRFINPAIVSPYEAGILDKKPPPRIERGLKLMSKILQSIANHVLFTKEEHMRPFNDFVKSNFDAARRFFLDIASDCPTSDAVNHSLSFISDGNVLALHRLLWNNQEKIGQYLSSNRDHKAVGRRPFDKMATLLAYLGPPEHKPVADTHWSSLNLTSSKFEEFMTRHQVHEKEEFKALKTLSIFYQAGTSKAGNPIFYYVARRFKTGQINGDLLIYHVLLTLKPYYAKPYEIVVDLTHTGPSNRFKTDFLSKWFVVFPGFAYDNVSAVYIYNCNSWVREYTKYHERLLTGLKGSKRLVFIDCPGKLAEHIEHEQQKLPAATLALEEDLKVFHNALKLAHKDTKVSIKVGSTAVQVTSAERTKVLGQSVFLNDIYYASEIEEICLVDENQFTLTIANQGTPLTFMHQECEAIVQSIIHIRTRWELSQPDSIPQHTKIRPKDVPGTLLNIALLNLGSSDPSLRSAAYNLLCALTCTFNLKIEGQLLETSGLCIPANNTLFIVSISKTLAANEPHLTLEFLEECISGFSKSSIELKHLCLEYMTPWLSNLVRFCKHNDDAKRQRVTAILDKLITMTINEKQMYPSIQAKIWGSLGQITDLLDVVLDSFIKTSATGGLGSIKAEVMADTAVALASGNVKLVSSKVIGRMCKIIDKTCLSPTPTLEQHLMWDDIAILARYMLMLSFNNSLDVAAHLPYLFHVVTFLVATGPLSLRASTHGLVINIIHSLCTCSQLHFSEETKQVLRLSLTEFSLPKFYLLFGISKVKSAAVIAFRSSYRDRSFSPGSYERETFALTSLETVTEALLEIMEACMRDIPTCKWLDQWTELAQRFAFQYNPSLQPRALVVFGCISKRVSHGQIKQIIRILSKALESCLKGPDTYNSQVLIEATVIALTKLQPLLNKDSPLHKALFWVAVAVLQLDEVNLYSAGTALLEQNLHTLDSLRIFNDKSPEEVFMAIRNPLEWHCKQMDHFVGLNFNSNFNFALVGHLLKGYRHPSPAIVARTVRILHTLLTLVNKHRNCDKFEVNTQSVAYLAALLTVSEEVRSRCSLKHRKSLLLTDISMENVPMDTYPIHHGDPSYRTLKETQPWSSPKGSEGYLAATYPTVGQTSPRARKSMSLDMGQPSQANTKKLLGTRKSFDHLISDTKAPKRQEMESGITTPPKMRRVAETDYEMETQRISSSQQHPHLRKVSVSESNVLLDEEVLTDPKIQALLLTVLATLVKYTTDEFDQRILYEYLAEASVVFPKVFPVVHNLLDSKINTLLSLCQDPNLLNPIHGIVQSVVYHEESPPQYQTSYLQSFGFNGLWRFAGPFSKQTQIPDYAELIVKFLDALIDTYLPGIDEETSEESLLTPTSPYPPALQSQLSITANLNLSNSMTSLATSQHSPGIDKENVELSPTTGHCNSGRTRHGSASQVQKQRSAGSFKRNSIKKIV
Chain of UniProt Q9NTK5 (Q9NTK5 whole entry, looked up): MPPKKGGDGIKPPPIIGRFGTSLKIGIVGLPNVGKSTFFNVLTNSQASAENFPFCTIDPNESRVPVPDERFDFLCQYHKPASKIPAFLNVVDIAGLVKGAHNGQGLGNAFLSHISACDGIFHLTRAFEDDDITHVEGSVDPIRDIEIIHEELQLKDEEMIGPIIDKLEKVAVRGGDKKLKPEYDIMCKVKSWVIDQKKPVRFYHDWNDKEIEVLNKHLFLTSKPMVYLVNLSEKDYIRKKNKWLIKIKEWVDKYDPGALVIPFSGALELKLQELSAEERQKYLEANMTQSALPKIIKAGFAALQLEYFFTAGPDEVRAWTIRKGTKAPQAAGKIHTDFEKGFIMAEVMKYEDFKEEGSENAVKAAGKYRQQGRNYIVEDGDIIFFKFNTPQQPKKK
Chain of UniProt Q9BZD4 (Q9BZD4 whole entry, looked up): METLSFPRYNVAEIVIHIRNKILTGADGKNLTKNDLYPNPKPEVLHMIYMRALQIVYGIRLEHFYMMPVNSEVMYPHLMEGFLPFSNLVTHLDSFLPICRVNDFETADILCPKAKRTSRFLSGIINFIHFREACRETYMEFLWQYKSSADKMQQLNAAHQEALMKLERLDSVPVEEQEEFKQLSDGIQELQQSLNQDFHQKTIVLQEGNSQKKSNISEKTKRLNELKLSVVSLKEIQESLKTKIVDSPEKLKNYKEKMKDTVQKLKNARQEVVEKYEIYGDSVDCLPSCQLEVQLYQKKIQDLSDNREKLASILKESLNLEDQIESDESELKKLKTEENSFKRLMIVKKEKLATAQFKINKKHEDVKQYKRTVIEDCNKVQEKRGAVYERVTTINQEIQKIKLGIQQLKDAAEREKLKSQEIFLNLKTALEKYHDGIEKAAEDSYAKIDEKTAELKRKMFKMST
Chain of UniProt Q9Y5N5 (Q9Y5N5 whole entry, looked up, one chain of several): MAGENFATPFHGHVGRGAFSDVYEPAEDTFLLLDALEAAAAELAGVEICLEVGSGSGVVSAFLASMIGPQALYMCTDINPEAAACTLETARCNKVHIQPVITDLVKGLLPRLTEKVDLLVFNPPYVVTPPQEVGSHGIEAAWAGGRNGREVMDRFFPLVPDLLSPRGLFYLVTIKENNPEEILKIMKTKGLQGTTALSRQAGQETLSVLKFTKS
Chain of UniProt Q9Y530 (Q9Y530 whole entry, looked up): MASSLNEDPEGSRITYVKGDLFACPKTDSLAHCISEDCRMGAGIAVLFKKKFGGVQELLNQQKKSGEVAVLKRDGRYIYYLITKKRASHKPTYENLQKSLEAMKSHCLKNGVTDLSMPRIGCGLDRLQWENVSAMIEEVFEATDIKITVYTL

Question: With MRPS12 (UniProt O15235) as the target, how does the log2 fold change read?
Answer: 0.001

Question: For NOSIP (UniProt Q9Y314), which log2 fold change is on record?
Answer: 0.016

Question: For N6AMT1 (UniProt Q9Y5N5), which log2 fold change is on record?
Answer: -0.048

Question: With NEBL isoform 2 (UniProt O76041) as the target, how does the log2 fold change read?
Answer: 0.084

Question: NAT1 (UniProt P18440) was tested. Which log2 fold change did it give?
Answer: -0.014

Question: Which log2 fold change does the source give for NUMBL (UniProt Q9Y6R0) here?
Answer: -0.011

Question: With NDUFAF5 (UniProt Q5TEU4) as the target, how does the log2 fold change read?
Answer: 0.035

Question: For ORC3 isoform 2 (UniProt Q9UBD5), which log2 fold change is on record?
Answer: -0.018

Question: Which log2 fold change does the source give for PAK1 (UniProt Q13153) here?
Answer: 0.06

Question: With OLA1 (UniProt Q9NTK5) as the target, how does the log2 fold change read?
Answer: 0.035

Question: How did the log2 fold change turn out when OARD1 (UniProt Q9Y530) was run?
Answer: -0.034

Question: For NIPBL (UniProt Q6KC79), which log2 fold change is on record?
Answer: -0.042

Question: Which log2 fold change does the source give for MTA1 (UniProt Q13330) here?
Answer: -0.061

Question: How did the log2 fold change turn out when MYH11 isoform 2 (UniProt P35749) was run?
Answer: -0.033

Question: Which log2 fold change does the source give for PANK2 (UniProt Q9BZ23) here?
Answer: -0.057

Question: How did the log2 fold change turn out when NPTN (UniProt Q9Y639) was run?
Answer: 0.052

Question: NEBL (UniProt O76041) was tested. Which log2 fold change did it give?
Answer: -0.002

Question: For NT5DC2 isoform 2 (UniProt Q9H857), which log2 fold change is on record?
Answer: 0.03

Question: NFATC1 (UniProt O95644) was tested. Which log2 fold change did it give?
Answer: 0.064

Question: NUP93 (UniProt Q8N1F7) was tested. Which log2 fold change did it give?
Answer: -0.079

Question: For MTCH2 (UniProt Q9Y6C9), which log2 fold change is on record?
Answer: 0.014

Question: With MTA2 (UniProt O94776) as the target, how does the log2 fold change read?
Answer: -0.031

Question: Which log2 fold change does the source give for NONO (UniProt Q15233) here?
Answer: -0.043

Question: Which log2 fold change does the source give for NCAPG2 (UniProt Q86XI2) here?
Answer: 0.074

Question: Which log2 fold change does the source give for NF1 (UniProt P21359) here?
Answer: -0.041

Question: NIPSNAP3A (UniProt Q9UFN0) was tested. Which log2 fold change did it give?
Answer: -0.213

Question: Which log2 fold change does the source give for PAN2 isoform 2 (UniProt Q504Q3) here?
Answer: -0.04

Question: With NUP205 (UniProt Q92621) as the target, how does the log2 fold change read?
Answer: -0.064

Question: How did the log2 fold change turn out when NBN (UniProt O60934) was run?
Answer: -0.058

Question: How did the log2 fold change turn out when NCAPD2 (UniProt Q15021) was run?
Answer: -0.055

Question: Which log2 fold change does the source give for NEK9 (UniProt Q8TD19) here?
Answer: 0.048

Question: How did the log2 fold change turn out when NMRAL1 (UniProt Q9HBL8) was run?
Answer: 0.053

Question: Which log2 fold change does the source give for OSBP2 (UniProt Q969R2) here?
Answer: 0.279

Question: How did the log2 fold change turn out when NLRP2 (UniProt Q9NX02) was run?
Answer: -0.05

Question: How did the log2 fold change turn out when NUF2 (UniProt Q9BZD4) was run?
Answer: -0.101

Question: For NR3C1 isoform 3 (UniProt P04150), which log2 fold change is on record?
Answer: -0.081
